{"source": "PubChem BioAssay", "data": [{"assay": "binders of probe aHhip on microarray, primary screen, stem cell growth factor project, biochemical, small-molecule microarray, fluorescence 635/667 (AID 1087);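 note: score merges spot fluorescence at 667nm with spot signal to noise ratio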", "conditions": "higher = more signal", "values": [{"molecule": "CC(C)=NO[C@H](C)c1cn([C@H](CO)Cc2ccccc2)nn1", "composite z-score": 0.0972}, {"molecule": "CCOC(=O)[C@H](CC(C)C)NC(=O)CCC1CC(OC(=O)NCc2cccc3ccccc23)CC2(CCCC(COC(=O)NCCOc3ccccc3)O2)O1", "note": "(stereo not given in full)", "composite z-score": 0.224}, {"molecule": "O=C1C[C@@H](O)[C@@H](O)[C@@H]2[C@@H]3C(=O)N(C[C@@H]4CCCO4)C(=O)[C@@H]3CC[C@@H]12", "composite z-score": 0.21}, {"molecule": "CCOC(=O)[C@H](CC(C)C)NC(=O)CCC1CC(OC(=O)NCc2cccc3ccccc23)CC2(CCCC(COC(=O)NCCc3ccc(Cl)cc3)O2)O1", "note": "(stereo not given in full)", "composite z-score": -0.0994}, {"molecule": "CO[C@H]1COC(=O)CC=C[C@@H](C)[C@H](NS(=O)(=O)c2ccc(C)cc2)COC(=O)CCC[C@@H]1C", "composite z-score": -0.635}, {"molecule": "CO[C@H]1COC(=O)[C@H](C)NC(=O)CC=C[C@@H](C)[C@H](OC)COC(=O)[C@@H](OCc2ccccc2)C=C[C@@H]1C", "composite z-score": -0.0994}, {"molecule": "CCCNC(=O)OC[C@H]1O[C@H](CCON=C(C)CCN2CCCc3nc(C)c(C)cc32)C=C[C@@H]1Oc1ccc(OC)cc1", "composite z-score": -0.0994}, {"molecule": "C#CCCCON=C1C[C@@H](O)[C@@H](O)[C@@H]2[C@@H]3C(=O)N(CC)C(=O)[C@@H]3CC[C@@H]12", "composite z-score": 0.235}, {"molecule": "COC(=O)[C@H](C)NC(=O)CCC1CC(OC(=O)NCc2ccc3c(c2)OCO3)CC2(CCCC(COC(=O)NCC3CCCCC3)O2)O1", "note": "(stereo not given in full)", "composite z-score": 0.231}, {"molecule": "CO[C@H]1COC(=O)CC=C[C@@H](C)[C@H](OC)COC(=O)[C@@H]2CCCN2C(=O)CC=C[C@@H]1C", "composite z-score": -0.169}, {"molecule": "CON=C[C@@H](NS(=O)(=O)c1ccc(C)cc1)[C@H](C)C=CCC(=O)OC", "composite z-score": -0.189}, {"molecule": "COc1cccc([C@H]2Oc3ccc(OC)cc3C(=NO[C@H](C)c3cn([C@H](CO)Cc4ccccc4)nn3)[C@@H]2O)c1", "composite z-score": -0.134}, {"molecule": "COc1ccc(COC(=O)NN=C2C[C@@H](O)[C@@H](O)[C@@H]3[C@@H]4C(=O)N(c5cccc(Oc6ccccc6)c5)C(=O)[C@@H]4CC[C@@H]23)cc1", "composite z-score": 0.262}, {"molecule": "CO[C@@H]1COC(=O)CC=C[C@H](C)[C@H](OC)COC(=O)[C@H](C)NC(=O)CC=C[C@H]1C", "composite z-score": -0.0491}, {"molecule": "O=C1C[C@@H](O)[C@@H](O)[C@@H]2[C@@H]3C(=O)N(C[C@@H]4CCCO4)C(=O)[C@@H]3CC[C@H]12", "composite z-score": -0.487}, {"molecule": "COC(=O)[C@@H]1CC[C@@H](C)[C@H](c2ccc(Br)cc2)N1", "composite z-score": -0.184}, {"molecule": "COC(=O)[C@@H]1CC[C@H](C)[C@@H](c2ccc(C)cc2)N1C(=O)c1ccc(C=NO[C@H](C)c2cn([C@@H]3COC[C@H]3O)nn2)cc1", "composite z-score": -0.124}, {"molecule": "Cn1c(=O)n2n(c1=O)[C@H]1[C@H](O)[C@@H]3O[C@@H]3C(=NOCc3ccccc3)[C@H]1CC2", "composite z-score": -0.0088}, {"molecule": "CCOC(=O)NN=C1C[C@@H](O)[C@@H](O)[C@@H]2[C@@H]3C(=O)N(c4cccc(Oc5ccccc5)c4)C(=O)[C@@H]3CC[C@@H]12", "composite z-score": -0.249}, {"molecule": "COC(=O)[C@H](C)NC(=O)CCC1CC(OC(=O)NCc2cccc3ccccc23)CC2(CCCC(COC(=O)NCC(c3ccccc3)c3ccccc3)O2)O1", "note": "(stereo not given in full)", "composite z-score": -0.134}, {"molecule": "Cc1ccc(S(=O)(=O)n2c3ccccc3c3nnc(C(=O)c4ccccc4)nc32)cc1", "composite z-score": -0.137}, {"molecule": "COC(=O)C=CCCc1coc(C=CCNC(=O)OC)n1", "composite z-score": 0.851}, {"molecule": "CON=C1[C@H]2CCn3c(=O)n(-c4ccccc4)c(=O)n3[C@H]2[C@H](O)[C@@H]2O[C@H]12", "composite z-score": -0.199}, {"molecule": "CC(C)=CCCC(C)=CCON=C1C[C@@H](O)[C@@H](O)[C@@H]2[C@@H]3C(=O)N(C4CCCCC4)C(=O)[C@@H]3CC[C@@H]12", "composite z-score": -0.374}, {"molecule": "O=C1[C@H]2[C@H]3[C@H](O)[C@H](O)CC(=NOC[C@@H](O)COCc4ccco4)[C@H]3CC[C@H]2C(=O)N1C[C@@H]1CCCO1", "composite z-score": -0.337}, {"molecule": "O=C(NN=C1C[C@@H](O)[C@@H](O)[C@@H]2[C@@H]3C(=O)N(C[C@@H]4CCCO4)C(=O)[C@@H]3CC[C@@H]12)OCc1ccccc1", "composite z-score": -0.0994}, {"molecule": "COc1ccc(C#C[C@@H]2C=C[C@H](OC(C)=O)[C@@H](COC(C)=O)O2)cc1", "composite z-score": -0.191}, {"molecule": "CC(C)CON=C1C[C@@H](O)[C@@H](O)[C@@H]2[C@@H]3C(=O)N(c4cccc(Oc5ccccc5)c4)C(=O)[C@@H]3CC[C@@H]12", "composite z-score": 0.0373}, {"molecule": "CCOC(=O)[C@H](CC(C)C)NC(=O)CCC1CC(OC(=O)NCc2cccc3ccccc23)CC2(CCCC(COC(=O)NCc3cccc(C(F)(F)F)c3)O2)O1", "note": "(stereo not given in full)", "composite z-score": 0.0749}, {"molecule": "C#CCCCON=C1C[C@@H](O)[C@@H](O)[C@@H]2[C@@H]3C(=O)N(Cc4ccccc4)C(=O)[C@@H]3CC[C@@H]12", "composite z-score": 0.0176}]}]}
